# ChEMBL document CHEMBL4513216, “Probing the Open Global Health Chemical Diversity Library for Multistage-Active Starting Points for Next-Generation Antimalarials” (ACS Infect Dis, 2020)
# The whole screen tested about 65,000 compounds, of which about 2,100 (3.2%) showed an effect of 50% or more. The median lay at about -52%. This excerpt belongs to a sample that is enriched for strong results.
# Test system: Plasmodium falciparum
# Assay: Screen against P. falciparum Asexual Blood Stage (ABS), at 5uM
# Assay type: functional, Dd2
# Conditions: tested at 5 uM
row,Compound,INHIBITION [%]
1,Cc1cccc2c1OCCC2NCc1c(C)nn(C)c1N(C)C (configuration not stated),0.635
2,CN1CCC(N(C)C[C@H]2CC[C@@H](Cc3cccc(O)c3)O2)CC1,57.5
3,CC(=O)N1[C@H](CN(C)C)C[C@@H]2CN(C(=O)c3cccn3C)CC[C@@H]21,56.5
4,Cn1cc(CN2CCCCC2c2ccc(-c3cnn(C)c3)nc2)cn1 (configuration not stated),-15.7
5,CC(C)c1nn(C)c(N2CCOCC2)c1CNCc1cscn1,-72.2
6,O=C(Cc1ccc2c(c1)OCC2)Nc1nc[nH]n1,-116
7,CCCNCc1cn(C)nc1-c1cccnc1,-21.6
8,O=c1ccc(-c2cccs2)nn1CN1CCN(c2ccccn2)CC1,-115
9,CCOc1ccc(OCC)c(NCc2cc(C)on2)c1,-105
10,Cn1cccc1C(=O)N1CCC2(CCN2c2ncccn2)C1 (configuration not stated),-28.5
11,Cc1cc(C)cc(CNc2ccc(C(=O)NC(C)CO)cc2)c1 (configuration not stated),-96.7
12,CN1CCC(c2cccc(Cc3ccc(C(F)(F)F)cc3)n2)CC1,52.5
13,N#Cc1cc(C#N)c(SCCC(=O)Nc2ccc(F)cc2)nc1N,13.7
14,COc1ccc2[nH]cc(-c3ccnc(N4CCC(C)CC4)n3)c2c1,-172
15,O=C1CC2(CCCCN2C(=O)c2ccco2)CN1c1cccnc1 (configuration not stated),-138
16,NC(=O)c1ccc(C2CCCNC2)nc1 (configuration not stated),-43.7
17,CCc1noc(CN(CC)C(=O)C2CC(=O)N(Cc3ccncc3)C2)n1 (configuration not stated),-125
18,CCC(CN1CCCC1)NC(=O)Cc1c(C)[nH]c2cc(C)cc(C)c12 (configuration not stated),61.6
19,Cc1noc(C)c1CN1CCC2(CC1)NC(=O)CC2c1ccccc1 (configuration not stated),-39.2
20,CSc1ncccc1C(=O)N1CCCC1c1ccc(C(=O)N(C)C)s1 (configuration not stated),-53.6
21,COCC(=O)N1CCC2(CCCN(Cc3cc(OC)ccc3F)C2)C1 (configuration not stated),-70
22,CC(=O)N1CCCC1c1cccc(NCc2ccccc2F)n1 (configuration not stated),-133
23,O=C([C@@H]1CC[C@@H]2[C@@H](CCN2Cc2ccoc2)O1)N1CCCC1,-94.6

row,Compound,INHIBITION [%]
1,CCOC1(C)C(=O)c2ccccc2N1Nc1ccccc1C(=O)CC (configuration not stated),-50.6
2,Cc1ncnc2c1CCN(C(=O)N(C)C)CC2,-100
3,N#Cc1cccc(OCCN2CCCC2C(=O)N2CCSCC2)c1 (configuration not stated),51.9
4,O=C(CCNCc1cccc(O)c1)N1CCc2sccc2C1,52.1
5,Cc1nc(CNC(=O)Nc2cc(F)ccc2N2CCN(C)CC2)no1,-28.8
6,CN(Cc1cccnc1)Cc1cncc2c1CCN(c1ccccn1)C2,-26.1
7,O=C([C@@H]1C[C@@H]2CCN(CCc3ccccc3)C[C@H]2O1)N1CCCC1,-35
8,CS(=O)(=O)NC[C@H]1Cn2c(-c3ccccc3)cnc2CO1,-21
9,Cc1nc(N2CCCC2)nc2c1CCN(C(=O)N1CCCC1)CC2,47
10,COC(=O)c1ccc(CNC(C)(C)c2ccccc2OC)o1,1.74
11,CC(C)(C)CN1CCCC(c2nccnc2Nc2cnccn2)C1 (configuration not stated),22.1
12,CCCn1cc(-c2cc(-c3cc(CC)n[nH]3)c(C#N)c(N)n2)c(C)n1,-20.1
13,Cc1n[nH]cc1CNCc1cccc(OCC(F)(F)F)c1,57.9
14,CN([C@@H]1CC[C@@H](N2CCCC2)[C@@H]1O)S(=O)(=O)c1ccccc1,51.6
15,CC(=O)N1CC2(CCN(Cc3ccc(Cl)cc3)C2)Cc2ccccc21 (configuration not stated),9.12
16,CCCOC1CCCN(c2ccnc(C(=O)NCc3ccco3)c2)C1 (configuration not stated),64.2
17,COc1cccc(CN2CCC3(CC2)CCN(c2ncc(C)cn2)C3)c1,-73.3
18,Cn1cc(NC(=O)N2CCCC2c2cccnc2)ccc1=O (configuration not stated),-8.15
19,COCC1CCN(c2ccnc3ccsc23)C1 (configuration not stated),45.4
20,CCc1nc(C2CCCN2CCCSC)no1 (configuration not stated),42.3
21,Cc1cnn(CC2CCCN2C(=O)c2ccc(OC(C)C)nc2)c1 (configuration not stated),-94.7
22,Cc1noc(C)c1CN1CC[C@H](OCC2CC2)[C@@H](Cc2ccccc2)C1,62.1
23,CN1CCCC1c1cccc(Cc2ccccc2F)n1 (configuration not stated),-1.19

row,Compound,INHIBITION [%]
1,CCOCCC(=O)Nc1ccnn1-c1ccc(Cl)cc1,-23.8
2,Cc1ccccc1C1(CNCc2cnc(N3CCOCC3)nc2)CC1,50.8
3,Cc1nc(COC(=O)c2cccc3c2OCCO3)no1,-17
4,CN(Cc1ccco1)C(=O)C1CCCc2ccccc21 (configuration not stated),-142
5,Cc1nn(C)c2cnn(Cc3ccc(C(=O)NC4CC4)cc3)c12,-60.4
6,CNC(=O)C1CCN(C(=O)CCn2cccn2)CC1,-104
7,CC(C)(C)n1ncc2c1CCCC2NCc1cccc2c1OCO2 (configuration not stated),56.8
8,Cc1noc(CN(C)CC2CCCN(CCc3ccc(Cl)cc3)C2)n1 (configuration not stated),-72.6
9,CS(=O)(=O)NC[C@H]1Cn2c(-c3ccc(F)cc3)cnc2CO1,-34.5
10,Cc1ccc(NC(=O)Nc2cnc(N3CCN(C)CC3)nc2)cc1,59.3
11,Cc1ccc(CNCC2Cn3nnc(-c4cnn(C)c4)c3CO2)o1 (configuration not stated),-32.4
12,O=C1CCCC2=Nc3nonc3NC(c3cc(Cl)ccc3F)C12 (configuration not stated),-54
13,Cc1ccc(N2CCCC(NCc3c(C)noc3C)C2)nn1 (configuration not stated),-2.57
14,c1cnn(CCCO[C@@H]2CC[C@H]3[C@H]2OCCN3CC2CC2)c1,-65.8
15,c1cncc(-c2noc(CN3CCOC(Cn4cccn4)C3)n2)c1 (configuration not stated),10.9
16,CCCC(NC(=O)c1cc(C)c(F)cc1F)c1nnn[nH]1 (configuration not stated),-94.1
17,O=C(NCCc1cccs1)[C@H]1CO[C@H]2CCN(C3CCC3)C[C@H]2C1,-9.07
18,O=C1N[C@@H]2CCN(C(=O)C3CC3)[C@@H]2C(=O)N1c1ccc(F)cc1,-99.9
19,COCCN1CCN(Cc2c(C)noc2C)Cc2ccc(C)nc21,-54
20,Cn1ccnc1CN1CCC2(COCCN(S(=O)(=O)C3CC3)C2)C1 (configuration not stated),-106
21,O=C(NCC(O)c1ccc(Cl)c(F)c1)NC1CC=CC1 (configuration not stated),-14.7
